Records with an inconclusive call do not appear. Active and inactive are the calls of the source. Calls follow the shape of the dose curve; as a rule, active = well fitted inhibition curve with a large enough effect; inconclusive = small, poorly fitted or top-dose-only effect; inactive = flat fitted curve, though single readings scatter.
How the values were obtained:
CRL-7250 = normal cell line; experiment: Cytotoxic Profiling of Annotated Libraries Using Quantitative High-Throughput Screening (AID 1296008); conditions: Five cell lines viability, CellTiter-Glo ATP luminescence, 48-72 h; max response: stronger effect = lower value; as to max response: % is scaled to controls: 0 for no effect and ±100 for the full control effect
Summary of the method: (§1)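 Compounds were pin-transferred onto cells and incubated 48 or 72 hr at 37 degree Celsius, 95% humidity. CellTiter-Glo was added, plates sat 10 min at room temperature, then ATP-coupled luminescence was imaged as the viability read-out.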

HEK293 = experiment: as above; conditions: Five cell lines viability, CellTiter-Glo ATP luminescence, 48-72 h; max response: stronger effect = lower value
Summary of the method: as §1

HaCat [1] = experiment: as above; conditions: Five cell lines viability, CellTiter-Glo ATP luminescence, 48-72 h; max response: stronger effect = lower value
Summary of the method: as §1

KB-3-1 = experiment: as above; conditions: Five cell lines viability, CellTiter-Glo ATP luminescence, 48-72 h; max response: stronger effect = lower value
Summary of the method: as §1

NIH3T3 = experiment: as above; conditions: Five cell lines viability, CellTiter-Glo ATP luminescence, 48-72 h; max response: stronger effect = lower value
Summary of the method: as §1

HACAT [2] = experiment: qHTS assay to identify novel small-molecules to repurpose for Merkel cell carcinoma treatment (AID 1296009); conditions: MCC and control cell lines, CellTiter-Glo viability, 72 h; at 44.8 µM (top of the series) unless noted
Summary of the method: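 Luminescence from CellTiter-Glo, read 10 min after addition at room temperature, reported viability following a 72 hr, 37 degree celsius treatment with NPC or MIPE compounds in titration; values normalized to plate controls.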

Measured: max response
Also: nearly all actives have a fitted effect of over 60% in size.

C[C@@H]1O[C@@H](O[C@H]2[C@H](Oc3cc(O)c(C(=O)CCc4ccc(O)cc4)c(O)c3)O[C@H](CO)[C@@H](O)[C@@H]2O)[C@H](O)[C@H](O)[C@H]1O
inactive: CRL-7250 2.09% | HEK293 -1.52% | HaCat [1] | KB-3-1 | NIH3T3 | HACAT [2]

CCCN(CCN1CCN(c2ccccc2OC)CC1)C1CCc2ncsc2C1 (stereo not given)
inactive: CRL-7250 -14.3% | HEK293 0.117% | HaCat [1] -2.7% | KB-3-1 | NIH3T3

C/C(CO)=C1/CCC23COC(C2)C(O)(C(=O)O)CCC13 (stereo not given)
inactive: CRL-7250 1.3% | HEK293 | HaCat [1] 0.569% | KB-3-1 2.82% | NIH3T3 -0.495%

NC(=O)[C@@H]1CC[C@H](c2ccc(OCc3ccccc3F)cc2)N1
inactive: CRL-7250 -6.02% | HEK293 2.17% | HaCat [1] | KB-3-1 -8.37% | NIH3T3 | HACAT [2]

C[C@H]1/C=C/C=C/C=C/C=C/C=C/[C@@H](O)[C@H](C(=O)O)[C@H](O)C[C@H](O)CCC[C@H](O)C[C@H](O)C[C@H](O)[C@@H](C)C(=O)O[C@@H]1C
inactive: CRL-7250 | HEK293 1.51% | HaCat [1] 2.29% | KB-3-1 7.54% | NIH3T3

CC1=CCC(O)C2(C)CCC3C(C)C(=O)OC3C12 (stereo not given)
inactive: CRL-7250 -3.96% | HEK293 -18.2% | HaCat [1] | KB-3-1 -6.48% | NIH3T3 -0.383% | HACAT [2]

CC1(C)CC[C@]2(C(=O)O[C@@H]3O[C@H](CO)[C@@H](O)[C@H](O)[C@H]3O)CC[C@]3(C)C(=CCC4[C@@]5(C)CC[C@H](O[C@@H]6O[C@H](C(=O)O)[C@@H](O)[C@H](O)[C@H]6OC6OC(CO)C(O)C(O)C6O)C(C)(C)C5CC[C@]43C)[C@@H]2C1 (stereo not given in full)
inactive: CRL-7250 3.56% | HEK293 -12.1% | HaCat [1] | KB-3-1 | NIH3T3 | HACAT [2] inactive [at 9.27 µM]

C[C@]1(C2CCCC2)Cc2cc(OCC(=O)O)c(Cl)c(Cl)c2C1=O
inactive: CRL-7250 3.09% | HEK293 3.25% | HaCat [1] | KB-3-1 | NIH3T3 4.03% | HACAT [2]

CC(=O)OC1CC2C(C)(C)C(=O)C=CC2(C)C2CC(=O)C3=C(CCC3C3=CC(O)OC3=O)C12C (stereo not given)
inactive: CRL-7250 3.26% | HEK293 2.36% | HaCat [1] inactive; activator | KB-3-1 | NIH3T3 0.622% | HACAT [2] inactive; activator [at 17.4 µM]

CC(C)=C1CC2[C@](C)(CC[C@@H](OC(=O)C3(C)OC3C)[C@@]2(C)O)CC1=O (stereo not given in full)
inactive: CRL-7250 | HEK293 4.03% | HaCat [1] | KB-3-1 6.8% | NIH3T3 -3.35% | HACAT [2]

Cc1ccc2nc(NC(=O)CSc3nc4c(c(=O)n3-c3ccc(F)cc3)SCC4)sc2c1
inactive: CRL-7250 -14.2% | HEK293 -0.604% | HaCat [1] 1.13% | KB-3-1 9.39% | NIH3T3

CC(C)c1ccc2c(c1)[C@H](O)CC1[C@@](C)(C(=O)O)CCC[C@]21C (stereo not given in full)
inactive: CRL-7250 -0.592% | HEK293 -18.5% | HaCat [1] -16.8% | KB-3-1 -0.988% | NIH3T3

COc1cccc(Cn2ncc3c4sc(S(C)=O)cc4n(C)c3c2=O)c1 (stereo not given)
inactive: CRL-7250 2.15% | HEK293 -7.28% | HaCat [1] | KB-3-1 | NIH3T3 2.83% | HACAT [2]

O=C(CCc1ccccc1)c1c(O)c([C@@H]2O[C@H](CO)[C@@H](O)[C@H](O)[C@H]2O)c(O)c([C@@H]2O[C@H](CO)[C@@H](O)[C@H](O)[C@H]2O)c1O
inactive: CRL-7250 -8.34% | HEK293 0.0644% | HaCat [1] 3.51% | KB-3-1 8.16% | NIH3T3

Cc1cc(CO)c(O)c(C(=O)CC2CC(=O)NC(=O)C2)c1
inactive: CRL-7250 | HEK293 4.74% | HaCat [1] -10.8% | KB-3-1 | NIH3T3

NC[C@@H]1O[C@@H](O[C@@H]2[C@@H](O[C@@H]3O[C@H](CO)[C@@H](O)[C@H]3O)[C@H](O)[C@@H](N)C[C@H]2N)[C@@H](N)[C@H](O)[C@H]1O
inactive: CRL-7250 | HEK293 -4.01% | HaCat [1] | KB-3-1 | NIH3T3 | HACAT [2] inactive [at 9.27 µM]

CC1=CCC2C(C)(C)CCCC2(C)C1CC12OC1C(O)C(CO)=CC2O (stereo not given)
inactive: CRL-7250 3.52% | HEK293 -6.22% | HaCat [1] -4.23% | KB-3-1 9.42% | NIH3T3

O=C(O)/C=C/c1ccc(O[C@@H]2O[C@H](CO)[C@@H](O)[C@H](O)[C@H]2O)cc1
inactive: CRL-7250 | HEK293 -0.219% | HaCat [1] | KB-3-1 | NIH3T3 | HACAT [2]
